Inconclusive results are not listed. Where a call stands in place of a potency, no number is given. Activity calls are given as the source filed them. The call rests on the fitted dose curve; in most records, active means well fitted curve in the direction sought with a large enough effect; inconclusive means small, poorly fitted or top-dose-only effect, or another doubt; inactive means no such curve, though single readings can be large; an effect the other way counts as inactive or inconclusive.
How the values were obtained:
[1] = target: Aldehyde dehydrogenase, mitochondrial (Homo sapiens) (UniProt P05091); assay: qHTS for Inhibitors of the Aldehyde Dehydrogenase Family (ALDH2) Primary screen (AID 2061308); conditions: ALDH2 enzyme inhibition qHTS, 1536-well; series mostly up to 56 µM; further: nearly all actives have a fitted effect of over 55% in size
[2] = target: Retinaldehyde dehydrogenase 3 (Homo sapiens) (UniProt P47895); assay: qHTS for Inhibitors of the Aldehyde Dehydrogenase Family (ALDH1A3) Primary screen (AID 2061315); conditions: ALDH inhibition qHTS; series mostly up to 56 µM

Compound | Potency [1] | Potency [2]
N#Cc1cccc(NS(=O)(=O)c2ccc3c(c2)CCC(=O)N3)c1 | inactive | inactive
COc1cc(O)c(C(CC(=O)N2CCC[C@@H](C)C2)c2ccc3c(c2)OCO3)c(OC)c1 (stereo partly drawn) | inactive | inactive
COc1ccc(C2NC(=O)c3ccccc3N2)cc1COc1c(C)cc(NC(C)=O)cc1C (stereo not drawn) | inactive | inactive
C/C(=C\c1ccc2c(c1)OCCO2)C1Nc2cccc3cccc(c23)N1 | inactive | inactive
Cc1c(Br)cc(F)c([S+](=O)([O-])N2CCN([S+](=O)([O-])c3ccc4c(c3)OCCO4)CC2)c1F | inactive | inactive
Cc1ccc(-n2c(=O)ccc(=O)n2CC(=O)N(C)C(C)c2ccco2)cc1 (stereo not drawn) | inactive | inactive
COc1ccccc1C(=O)N1CCc2cc(-c3nc(NC(=O)Cc4ccc5c(c4)OCO5)sc3C)ccc21 | inactive | inactive
CCCn1c(C)nc2c(NCCCCN(CC)CC)nc(C)nc21 | inactive | inactive
COC(=O)c1ccc(O)c2ncc(NC3CCNCC3)cc12 | inactive | inactive
COC(=O)c1ccc(O)c2ncc(-c3ccc(C(=O)NCCCN(C)C)cc3)cc12 | inactive | inactive
O=C(c1ccccc1O)N(Cc1ccccc1)Cc1cccs1 | inactive | inactive
Fc1ccc(Nc2nc(-c3ccnc(N4CCCCC4)c3)nc3ccccc23)cc1F | inactive | inactive
Nc1cccc(OCCn2c(CCNC(=O)C3CCCCC3)nc3ccccc32)c1 | inactive | inactive
Cc1ccsc1C1N=C(Nc2nc3ccccc3o2)NC2=C1C(=O)CCC2 (stereo not drawn) | inactive | inactive

Source: PubChem BioAssay (NCATS)
